# Measured values: PubChem BioAssay (EPA / NIEHS)
# Inconclusive results are not listed. Activity calls are given as the source filed them. Rule for the calls, unless noted: active = hit-call score of the fitted dose curve at least 0.9, where 1 is the maximum; inconclusive = response in the unintended direction; inactive = score below 0.9.
# How the values were obtained:
# [1] = CCTE_Shafer_MEA_dev_spike_duration_mean: CCTE's Neural Network Formation Assay for Mean Spike Duration, Shafer Lab (AID 2284051; active = hit-call score of the fitted dose curve at least 0.9, where 1 is the maximum; inactive = score below 0.9;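 note: mean network spike duration pooled as area under curve over DIV 5 to 12 recordings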;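 for AC50: potency for a decrease in mean network spike duration versus DMSO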)
# How it was run: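 Readout is the average length of network spikes, clustered firing across electrodes, summed over DIV 5, 7, 9 and 12 as area under the curve. Neurons from rat cortex developed networks on MEA plates under continuous 12-day exposure.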
# [2] = CCTE_Shafer_MEA_dev_per_network_spike_spike_number_mean: CCTE's Neural Network Formation Assay for Mean Number of Spikes in a Network Spike, Shafer Lab (AID 2284053; active = hit-call score of the fitted dose curve at least 0.9, where 1 is the maximum; inactive = score below 0.9;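 for AC50: fitted as decrease in spikes per network spike relative to DMSO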)
# How it was run: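 Continuous twelve-day exposure of developing rat cortical networks grown over 16 microelectrodes per well; spontaneous firing is captured at four time points, and the per-network-spike spike number is integrated over development by trapezoidal AUC.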
# [3] = CCTE_Shafer_MEA_dev_per_network_spike_spike_percent: CCTE's Neural Network Formation Assay for Percent of Spikes in a Network Spike, Shafer Lab (AID 2284054; active = hit-call score of the fitted dose curve at least 0.9, where 1 is the maximum; inactive = score below 0.9)
# How it was run: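 Rat primary cortical neurons were grown on 48-well MEA plates (16 electrodes/well), exposed from plating day 0 through day 12, with treatment renewed on DIV 5 and 9. Percent of spikes within 0.05 s network-spike peaks was measured, summarised as AUC across days 5, 7, 9, 12.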
# [4] = CCTE_Shafer_MEA_dev_LDH: CCTE's Lactate Dehydrogenase Assay for Cytotoxicity in the Neural Network Formation Assay, Shafer Lab (AID 2284068);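 note: exposure for twelve days from plating with re-dosing on DIV 5 and 9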
# How it was run: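 Cytotoxicity companion to network-formation recordings: rat cortical neurons received compound over 12 days of development, re-dosed at DIV 5 and 9 feeds. Viability was inferred from LDH enzyme activity relative to DMSO.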
# [5] = CCTE_Shafer_MEA_dev_mutual_information_norm: CCTE's Neural Network Formation Assay for Mutual Information Normalization, Shafer Lab (AID 2284091; active = hit-call score of the fitted dose curve at least 0.9, where 1 is the maximum; inactive = score below 0.9)
# How it was run: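 Primary rat cortical neurons on PEI-coated 48-well MEA plates, 1.5 x 10^5 cells/well, exposed from day 0 through day 12 with re-dosing at DIV 5 and 9. Mutual information between electrodes recorded days 5, 7, 9, 12; trapezoidal AUC, loss-of-signal fit versus DMSO.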
# DIO2 (gene 1734) = experiment: CCTE_GLTED_hDIO2: CCTE's human Deiodinase 2 (DIO2) Inhibition Assay, Great Lakes Toxicology and Ecology Division (GLTED) Lab (AID 2284050)
# How it was run: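 Cell-free human DIO2 incubated 3 h with chemical; liberated iodide quantified by Sandell-Kolthoff absorbance. Triplicate plates; loss of signal fitted vs DMSO.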
# DIO3 (gene 1735) = experiment: CCTE_GLTED_hDIO3: CCTE's human Deiodinase 3 (DIO3) Inhibition Assay, Great Lakes Toxicology and Ecology Division (GLTED) Lab (AID 2284055);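 note: potency is for inhibition seen as loss of released iodide signal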
# How it was run: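 Human DIO3 from an adenovirus expression system is incubated 3 h with test chemical. Released iodide is quantified by Sandell-Kolthoff absorbance, in triplicate plates. Loss of signal is fitted relative to DMSO.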
# [6] = CCTE_Shafer_MEA_dev_AB: CCTE's Alamar Blue Assay for Cytotoxicity in the Neural Network Formation Assay, Shafer Lab (AID 2284083);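 note: twelve days of exposure from plating with re-dosing on DIV 5 and 9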
# How it was run: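 Fluorescent resazurin reduction serves as the viability read-out, with DMSO as negative control and baseline. Cells were primary rat cortical neurons grown on MEA plates and dosed from day 0 to day 12, treatment renewed on DIV 5 and 9.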
# [7] = CCTE_Shafer_MEA_acute_AB: CCTE's Alamar Blue Assay for Cytotoxicity in the Neural Acute Assay, Shafer Lab (AID 2284069);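 note: active compounds lower the viability signal compared with DMSO wells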
# How it was run: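 Metabolic activity in chemically exposed rat cortical neurons (MEA cultures, day 13/15 post-plating) measured via CellTiter Blue resazurin reduction, 544/590 nm fluorescence; fitted relative to DMSO, with signal loss indicating reduced viability.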
# [8] = CCTE_Shafer_MEA_acute_LDH: CCTE's Lactate Dehydrogenase Assay for Cytotoxicity in the Neural Acute Assay, Shafer Lab (AID 2284086);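 note: active means LDH release rises above DMSO vehicle level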
# How it was run: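 Medium from rat cortical neuron MEA cultures sampled right after the 40 min compound-exposure recording; released LDH measured by absorbance at 490 nm. Analyzed as signal gain relative to DMSO.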
compound,measurement,setting,value
O=C(O)C(F)(F)C(F)(F)C(F)(F)OC(F)(F)F,outcome,[1],inactive
same,outcome,[2],inactive
same,outcome,[3],inactive
same,outcome,[4],inactive
same,outcome,[5],inactive
CCCCCCCC/C=C\CCCCCCCC(=O)N(C)CC(=O)O,AC50,DIO2 (gene 1734),55.6 µM (active)
same,AC50,DIO3 (gene 1735),22 µM (active)
O=S(=O)(O)CCC(F)(F)C(F)(F)C(F)(F)C(F)(F)C(F)(F)C(F)(F)C(F)(F)C(F)(F)F,outcome,[1],inactive
same,outcome,[2],inactive
same,outcome,[3],inactive
same,outcome,[5],inactive
CCN=c1cc2oc3cc(NCC)c(C)cc3c(-c3ccccc3C(=O)OCC)c-2cc1C,AC50,DIO2 (gene 1734),154 µM (active)
same,AC50,DIO3 (gene 1735),157 µM (active)
C=CC(=O)OCCC(F)(F)C(F)(F)C(F)(F)C(F)(F)F,AC50,DIO2 (gene 1734),31.5 µM (active)
same,AC50,[1],22.7 µM (active)
same,AC50,[2],15 µM (active)
same,AC50,[3],8.58 µM (active)
same,AC50,DIO3 (gene 1735),51.8 µM (active)
same,AC50,[4],15 µM (active)
same,AC50,[6],21.8 µM (active)
same,outcome,[5],inactive
OCCCCC(F)(F)C(F)(F)C(F)(F)C(F)(F)F,outcome,[1],inactive
same,outcome,[2],inactive
same,outcome,[3],inactive
same,outcome,[4],inactive
same,outcome,[6],inactive
same,outcome,[5],inactive
CCCCCCCCn1sc(Cl)c(Cl)c1=O,AC50,DIO2 (gene 1734),26 µM (active)
same,AC50,DIO3 (gene 1735),7.82 µM (active)
CCN=C1C=CC(=C(c2ccc(N(CC)CC)cc2)c2ccc(N(CC)CC)cc2)c2ccccc21,AC50,DIO2 (gene 1734),42 µM (active)
same,AC50,DIO3 (gene 1735),8.42 µM (active)
same,AC50,[7],6.86 µM (active)
same,outcome,[8],inactive
O=S(=O)(Cl)C(F)(F)C(F)(F)C(F)(F)C(F)(F)C(F)(F)C(F)(F)C(F)(F)C(F)(F)F,AC50,DIO2 (gene 1734),66 µM (active)
CCCCCCCCCCCCCC[P+](CCCC)(CCCC)CCCC,AC50,DIO2 (gene 1734),17.1 µM (active)
same,AC50,DIO3 (gene 1735),3.56 µM (active)
OCC(F)(F)C(F)(F)C(F)(F)CO,outcome,[1],inactive
same,outcome,[2],inactive
same,outcome,[3],inactive
same,outcome,[4],inactive
same,outcome,[5],inactive
